Results filed as inconclusive are left out. Some compounds were tested as several samples or in several runs, with calls that do not always agree. The source made the active and inactive calls. Rule for the calls: active = hit-call score of the fitted dose curve at least 0.9, where 1 is the maximum; inconclusive = response in the unintended direction; inactive = score below 0.9.
Assay: Tanguay_ZF_120hpf_SWIM_legacy: (Legacy) Oregon State University Tanguay Lab 120 Hour Post-fertilization zebrafish Assay for Swim Bladder Malformation (AID 2283654);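 note: swim bladder malformation in each larva scored yes or no under brightfield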
Experimental: Tanguay_ZF_120hpf_legacy is a whole embryo, multiplexed endpoint assay using zebrafish larvae exposed for 120 hours post fertilization on a 96-well plate.Tanguay_ZF_120hpf_SWIM_legacy is one of one assay component(s) measured or calculated from the Tanguay_ZF_120hpf_legacy assay. It is designed to make measurements of zebrafish development as detected with brightfield microscopy of developing zebrafish embryos.Data from the assay component Tanguay_ZF_120hpf_SWIM_legacy was analyzed into 1 assay endpoints. This assay endpoint, Tanguay_ZF_120hpf_SWIM_legacy, was analyzed in the positive analysis fitting direction relative to DMSO as the negative control and baseline of activity. Using a type of morphology reporter, gain-of-signal activity can be used to understand changes in developmentals as they relate to the whole embryo. To generalize the intended target to other relatable targets, this assay endpoint is annotated to the zebrafish development intended target family, where the subfamily is swim bladder morphogenesis.
Zebrafish husbandry: Tropical 5D wild-type adult zebrafish were housed in at an approximate density of 1000 per 100 gallon tank at the Sinnhuber Aquatic Research Laboratory, Oregon State University, Corvallis, OR. Each tank was kept at standard laboratory conditions of 28C on a 14-h light/10-h dark photoperiod in fish water consisting of reverse osmosis water supplemented with a commercially available salt (Instant Ocean). Spawning funnels were placed into the tanks the night prior, and embryos were collected and staged. To increase bioavailability, the chorion was enzymatically removed using pronase (63.6mg/ml, >/= 3.5U/mg, Sigma-Aldrich: P5147) at 4 hours post fertilization (hpf) using a custom automated dechorionator.Chemical exposures: Six hpf dechorionated embryos were placed 1 embryo per well in a 96-well plate prefilled with 90 ul of EM using automated embryo placement systems (AEPS). Ten microliters of each row of dilution plate 2 was added to 2 exposure plates. The final DMSO concentration used was 0.64% (vol/vol). Thirty-two embryos were also exposed to 5uM trimethyltin chloride (positive control). Plates were sealed to prevent evaporation and foil covered to reduce light exposure and kept in a 28C incubator. Embryos were statically exposed until 120 hpf. At 24 hpf, embryos were assessed for photomotor response using a custom photomotor response analysis tool (PRAT) and for developmental toxicity endpoints (MO24: mortality at 24 hpf, DP: developmental progression, SM: spontaneous movement, and NC: notochord distortion). At 120 hpf, locomotor activity was measured using Viewpoint Zebralab and assessed for 18 endpoints. Zebrafish acquisition and analysis program (ZAAP), a custom program designed to inventory, acquire, and manage zebrafish data, was used to collect developmental endpoints as either present or absent (i.e., binary responses were recorded). If mortality occurred for an embryo (at either 24 or 120 hpf), the non-mortality endpoints were not measured.

| SMILES | outcome | AC50 |
| --- | --- | --- |
| O=C(O)C1(C(=O)Nc2ccc(Cl)cc2Cl)CC1 | inactive |  |
| CN(C)C(=O)Nc1ccc(Cl)c(Cl)c1 | inactive |  |
| CC(=O)S[C@@H]1CC2=CC(=O)CC[C@]2(C)[C@H]2CC[C@@]3(C)[C@@H](CC[C@@]34CCC(=O)O4)[C@H]12 | inactive |  |
| CCCCOC(=O)C(C)Oc1ccc(Oc2ccc(C(F)(F)F)cn2)cc1 (stereo not given) | inactive |  |
| O=C(c1ccccc1)C1CCCCC1 | inactive |  |
| CCOC(=O)COc1cc(-n2ncc(C(F)(F)F)c(C)c2=O)c(F)cc1Cl | inactive |  |
| CCOC(=O)c1ccc(O)cc1 | inactive |  |
| CCOC(=O)NCCOc1ccc(Oc2ccccc2)cc1 | inactive |  |
| C[C@]12CC[C@@H]3c4ccc(O)cc4C[C@@H](CCCCCCCCCS(=O)CCCC(F)(F)C(F)(F)F)[C@H]3[C@@H]1CC[C@@H]2O (stereo not given in full) | inactive |  |
| CCOC(=O)C(C)Oc1ccc(Oc2nc3ccc(Cl)cc3o2)cc1 (stereo not given) | inactive |  |
| CC(C)(c1ccc(O)cc1)c1ccc(O)cc1 | inactive | 37.5 µM (active) |
| O=C(Nc1ccc([N+](=O)[O-])cc1Cl)c1cc(Cl)ccc1O | inactive |  |
| N#CSCSc1nc2ccccc2s1 | inactive |  |
| COC(=O)c1ccc(I)cc1S(=O)(=O)NC(=O)Nc1nc(C)nc(OC)n1 | inactive |  |
| OB(O)O | inactive |  |
| Oc1ccc(C(c2ccc(O)cc2)C(Cl)(Cl)Cl)cc1 |  | 202 µM (active) |
| CCCCOCCOCCOCc1cc2c(cc1CCC)OCO2 | inactive |  |
| CCCCC(CC)CN1C(=O)C2C3C=CC(C3)C2C1=O (stereo not given) | inactive |  |
| COC(=O)CSc1cc(N=c2sc(=O)n3n2CCCC3)c(F)cc1Cl | inactive |  |
| S=C(S)NCCNC(=S)S.[Mn+2].[S-]C([S-])=NCCN=C([S-])[S-].[Zn+2] | inactive |  |

| SMILES | outcome | AC50 |
| --- | --- | --- |
| O=C(O)c1ccccc1 | inactive |  |
| CC1(C)C(C=C(Cl)Cl)C1C(=O)OCc1cccc(Oc2ccccc2)c1 (stereo not given) | inactive |  |
| CCCCCOC(=O)COc1cc(N2C(=O)C3=C(CCCC3)C2=O)c(F)cc1Cl | inactive |  |
| c1ccc(Nc2ccccc2)cc1 | inactive |  |
| CC(C)CCCCCCc1ccc(O)cc1 | inactive |  |
| CSC(=O)c1cccc2nnsc12 | inactive |  |
| COC(=O)c1ccccc1C(=O)O | inactive |  |
| CCOC(=O)C(C)Oc1ccc(Oc2cnc3cc(Cl)ccc3n2)cc1 (stereo not given) | inactive |  |
| CCNc1nc(N)nc(Cl)n1 | inactive |  |
| CCCOC(=O)NCCCN(C)C | inactive |  |
| CCCN(CCC)C(=O)SCC | inactive |  |
| Cc1nn(C)c(Oc2ccccc2)c1C=NOCc1ccc(C(=O)OC(C)(C)C)cc1 | inactive |  |
| CCCCCCC(C)OC(=O)COc1nc(F)c(Cl)c(N)c1Cl (stereo not given) | inactive |  |
| COCCO | inactive |  |
| CC(C)(C)[C@@H](O)[C@@H](Cc1ccc(Cl)cc1)n1cncn1 | inactive |  |
| C#CCOC(=O)[C@@H](C)Oc1ccc(Oc2ncc(Cl)cc2F)cc1 | inactive |  |
| CCN(CC)C(=O)c1cccc(C)c1 | inactive |  |
| c1ccc2[nH]c(-c3cscn3)nc2c1 | inactive |  |
| CCCN(CCC)c1c([N+](=O)[O-])cc(C(F)(F)F)c(N)c1[N+](=O)[O-] | inactive |  |
